Screening data as filed in PubChem BioAssay.
Compounds with a hit are over-represented: about 0.88% of the library has one in this group of screens.
IL2 activator = activators of IL-2; IL-2 activation reporter assay, cell-based qHTS; stimulated with anti-CD3/CD4/CD28 beads; in transgenic mouse T cells; activation, % (series mostly up to about 46 µM); 0.065% of 360,000 active; AID 652025; in the data active = activation above about 50%; inconclusive = mostly about 30% to 49%; note: 0% is about no effect
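Unstimulated transgenic mouse T cells, 750 per well, received compound and, after 60 minutes, anti-CD3/anti-CD4 bead plus anti-CD28 stimulation. EGFP and DsRed were quantified after 18 hours.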
Epigenetic derep = derepresses silenced GFP reporter in murine cells; Potency, µM (top dose mostly 53.9 µM), inactives show top-dose GFP activation, actives largely listed as activators; murine LDR cells, GFP reporter derepression, 30 h; 0.2% of 280,000 active; AID 1865; note: potency is the fitted concentration of half-maximal effect; % of control where 0% means no effect; nearly all actives have a fitted effect of over 60% in size
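In this reporter-derepression format, murine cells bearing a silenced integrated CMV-GFP locus incubate with test compound (30 h, 37 C), then are washed and imaged; fluorescent objects of 20–120 um count as induced cells.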
TRHR enhancer-1 = TRH receptor (human) allosteric enhancement; 0.66% of 360,000 active; TRHR cells, fluo-8 calcium fluorescence, EC20 TRH enhancement; enhancement, % at 2 µM; AID 493056; P34981; in the data active = enhancement above about 30%; note: 0% is about no effect
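TRHR-expressing cells loaded with fluo-8 calcium dye were read kinetically (ex 480/em 530) during compound addition, then stimulated with an EC20 of TRH (10 nM final). Enhancement of the Gq-mediated intracellular calcium response was scored.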
CBFb RUNX1 block = blocks binding between human CBF-beta and RUNX1; Potency, µM (top dose mostly 59.8 µM), for inactives: at the top dose activity, negative = inhibition, most hits filed as inhibitors; Q01196+Q13951; 230,000 tested, under 10 active; AlphaScreen CBFb-His/RUNX1-biotin binding, biochemical; note: % of control where 0% means no effect
Target sequence (Q01196 whole entry, looked up): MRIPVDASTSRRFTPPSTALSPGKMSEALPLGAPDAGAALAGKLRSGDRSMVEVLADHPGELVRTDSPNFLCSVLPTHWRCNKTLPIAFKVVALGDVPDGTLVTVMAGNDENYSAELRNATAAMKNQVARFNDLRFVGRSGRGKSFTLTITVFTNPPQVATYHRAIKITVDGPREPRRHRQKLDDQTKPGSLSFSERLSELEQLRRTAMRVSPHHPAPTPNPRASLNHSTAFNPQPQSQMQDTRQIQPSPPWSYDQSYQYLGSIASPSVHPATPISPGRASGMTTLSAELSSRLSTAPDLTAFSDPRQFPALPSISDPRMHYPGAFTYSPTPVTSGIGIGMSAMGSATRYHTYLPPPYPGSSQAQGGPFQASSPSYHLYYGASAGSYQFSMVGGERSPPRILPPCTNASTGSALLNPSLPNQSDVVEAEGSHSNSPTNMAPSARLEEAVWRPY
Target sequence (Q13951 whole entry, looked up): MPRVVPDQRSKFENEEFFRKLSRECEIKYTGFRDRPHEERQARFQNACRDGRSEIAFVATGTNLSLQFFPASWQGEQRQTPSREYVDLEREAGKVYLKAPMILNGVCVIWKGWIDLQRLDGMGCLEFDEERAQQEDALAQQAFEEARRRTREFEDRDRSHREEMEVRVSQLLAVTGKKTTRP
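Inhibition was taken as any reduction in AlphaScreen signal from the CBF-beta–RUNX1 pair (His and biotin tags, 30 nM each), measured after compound (15 min) and bead (90 min) incubations at room temperature.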
MBNL1-CUG inh = inhibitors of human MBNL1 binding to CUG repeat RNA | Q9NR56 | TR-FRET MBNL1-His/biotin-(CUG)12 binding, 665/545 ratio | Potency, µM (doses to about 57.5 µM), inactives show at the highest dose activity change, negative = inhibition, most hits filed as inhibitors | 0.036% of 280,000 active; active = well fitted inhibition curve with a large enough effect in the signal ratio, with a control signal flat, not every such curve was filed as active; inconclusive = small, poorly fitted or top-dose-only effect, or effect the other way, or a change in a side signal; inactive = no such curve, though single readings can be large or run the other way; the % refers to the signal ratio; note: potency is the fitted concentration of half-maximal effect; % is set by controls: 0 for no effect and ±100 for the full control effect
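TR-FRET between His-tagged MBNL1 and biotin-(CUG)12 RNA, detected with Tb anti-His antibody (0.055 ng/ul) and streptavidin-XL665 (5 nM), 60 min at room temperature. Compounds titrated 92 nM to 58 uM; 665/545 nm ratio normalized to buffer and complex controls.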
TRHR agonist-1 = activates the human TRH receptor | AID 493084 | 0.18% of 360,000 active | TRHR cells, calcium flux fluo-8, FDSS agonist mode | activation, % at 2 µM | P34981; in the data active = activation above about 30%; note: 0% is about no effect
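TRHR-expressing cells, plated overnight in medium with 10% serum, were loaded with fluo-8 calcium dye at room temperature. After a 10 s baseline, library compound was pin-added and calcium release was recorded kinetically (ex 480/em 530) as agonist response.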
TRHR enhancer-2 = human TRH receptor allosteric enhancement confirmation | TRH receptor cell assay, enhancer confirmation qHTS | shares compounds with TRHR enhancer-1 | 970 tested, under 10 active | activity change, negative = inhibition, % at 46.1 µM;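 note: compound effect scored on response to added TRH at EC20 of 10 nM; 0% is about no effect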
TRHR agonist-2 = confirmation of human TRH receptor agonists | shares compounds with TRHR enhancer-1 | TRHR-expressing cells, agonist activation read-out | Potency, µM (doses to about 46.1 µM), inactives show at the top dose activation, most hits filed as activators | 8% of 970 active; note: potency is the fitted concentration of half-maximal effect; 0% is about no effect; nearly all actives have a fitted effect of over 75% in size
Active calls of the source: *; u = inconclusive; x = not tested or not shown; ! = not confirmed by another sample. Unless noted, calls come from the whole dose curve; as a rule, active = well fitted curve in the direction sought with a large enough effect; inconclusive = small, poorly fitted or top-dose-only effect, or another doubt; inactive = no such curve, though single readings can be large; an effect the other way counts as inactive or inconclusive.

SMILES	IL2 activator	Epigenetic derep	TRHR enhancer-1	CBFb RUNX1 block	MBNL1-CUG inh	TRHR agonist-1	TRHR enhancer-2	TRHR agonist-2
C/C=C/c1ccc(OCCCCNCc2ccco2)c(OC)c1	-0.9	-3.1%	69.2*	-1.5%	x	-0.5	u	u
COc1ccc(CN(C)C(=O)C2CC(=O)N(c3ccc4c(c3)OCCO4)C2)c(OC)c1 (stereo unspecified)	-0.7	x	64.7*	x	x	-1.5	-8.0	-0.6%
COc1ccc(NC2CCCN(C(=O)CSc3ccncc3)C2)cc1 (stereo unspecified)	-3.2	x	82.9*	x	-9.1%	-0.4	-1.3	-0.8%
S=C(NCc1ccco1)Nc1ccc(N2CCOCC2)cc1	-0.4	3.0%	52.8*	9.1%	x	0.7	-3.4	0.3%
CCCC(=O)Nc1cccc2c1CCCC2	-1.8	0.4%	48.8*	2.9%	-0.1%	-0.3	-0.9	-0.3%
Brc1cc2c(cc1CSc1ncccn1)OCO2	-4.1	x	46.5*	x	-6.1%	-0.2	-9.1	1.8%
CCOC(=O)C1CCCN(c2c(Nc3ccc(C)c(C)c3)c(=O)c2=O)C1 (stereo unspecified)	-1.4	0.0%	56.7*	10.6%	-26.1%	-1.0	-2.6	3.3%
CC1(C)NC(=O)N(CC(O)Cn2nnc3ccccc32)C1=O (stereo unspecified)	0.0	1.3%	50.5*	12.5%	2.3%	0.1	-1.4	0.4%
CCOC(=O)c1cccc(NC(=O)CC2C(=O)N(c3ccccc3)C(=O)N2Cc2ccco2)c1 (stereo unspecified)	x	1.3%	-2.6	x	x	-0.6	x	x
C=CCC(CC)C(=O)NC(=O)N1CCCc2ccccc21 (stereo unspecified)	0.1	2.5%	42.1*	2.1%	-5.7%	-0.4	-4.6	0.4%
O=C(c1ccccc1F)N1CCN(c2cccc(C(F)(F)F)c2)CC1	-1.5	-0.4%	0.3	7.3%	-10.9%	-0.8	x	x
O=C(NC(N1CCOCC1)C(Cl)(Cl)Cl)c1ccco1 (stereo unspecified)	-3.5	-1.1%	5.1	0.2%	u	-0.8	x	x
O=C1CCCC1C(O)c1ccc2ccccc2c1 (stereo unspecified)	x	0.8%	x	-4.6%	x	x	x	x
Cc1ccc(Cl)cc1NC(=O)Nc1cn(CC(C)C)c(=O)c2ccccc12	x	7.8%	0.1	x	x	-0.5	x	x
CCN(C(=O)Cn1nc(C(=O)O)c2ccccc2c1=O)C1CCCCC1	-3.8	0.0%	44.2*	-1.0%	9.4%	-0.4	-8.1	2.0%
CCOc1ccccc1NC(c1nnc(-c2ccccc2)o1)c1ccc(F)cc1Cl (stereo unspecified)	x	-1.0%	-7.8	x	x	0.9	x	x
CCn1c(SCC(=O)Nc2cccc(C(C)=O)c2)nnc1C(C)C	1.4	0.1%	-3.7	0.3%	-4.7%	39.2*	-3.6	-0.8%
CN(C)c1ccc(C(C(=O)NCC2CCCO2)N(C(=O)c2snc(C(N)=O)c2N)c2ccc3c(c2)OCO3)cc1 (stereo unspecified)	1.4	x	53.5*	x	u	-0.7	-3.8	-0.3%
COc1ccc(OC)c(NC(=O)Cn2ccc3ccccc3c2=O)c1	x	-1.1%	1.3	x	x	-0.6	x	x
O=C(NCc1ccccc1F)C1CC(=O)N(c2ccc3c(c2)OCCO3)C1 (stereo unspecified)	1.2	x	-3.9	x	x	0.2	x	x
O=[N+]([O-])/C=C\c1ccc(N2CCCC2)c(F)c1	-1.5	1.3%	-10.8	-0.7%	8.1%	72.8*	-12.7	u
CC(=O)Nc1sc(C)c(C)c1C(=O)OCC(=O)Nc1cc(S(C)(=O)=O)ccc1Cl	0.5	u	1.5	-7.5%	x	-0.3	x	x
Cc1ccccc1-c1noc(-c2cc(C(C)C)[nH]n2)n1	x	-4.0%	-0.8	x	x	0.7	x	x
